Results reported in the supplement of paper PMC10849652.
Targets with a hit are over-represented here; the source holds about 8,800 in all. About 0.5% of all pairs of compound and target were hits. Values without a mark were called inactive.

Legend:
Test in all cases: log2 fold change, soluble protein after heating vs DMSO (PISA); higher = thermal stabilisation; K562 lysate, 10 uM; active = over 0.2 and 3.5 SD of the protein, either way, in both replicates (recomputed)
nilotinib = compound: Cc1cn(-c2cc(NC(=O)c3ccc(C)c(Nc4nccc(-c5cccnc5)n4)c3)cc(C(F)(F)F)c2)cn1 [nilotinib]
Summary of the method: (§1)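 Soluble protein was defined as the supernatant remaining after 21,000xg for 90 min, following pooling of heated aliquots and adjustment to 0.5% NP-40 at 4°C. Before that, crude K562 extract at 1 mg/mL protein in PBS pH 7.4 with 1 mM MgCl2 was treated with 10 μM compound for 30 min and heated for 3 min across 48°C-58°C. Quantification used TMTpro 16plex LC-MS/MS with channel sums equalised, and values are log-two fold changes in thermal stability relative to solvent controls from duplicates.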

[1] = compound: Cc1nc(Nc2n[nH]c3c2CN(C(=O)N[C@H](CN(C)C)c2ccccc2)C3(C)C)c2sccc2n1
Summary of the method: as §1

dasatinib = compound: Cc1nc(Nc2ncc(C(=O)Nc3c(C)cccc3Cl)s2)cc(N2CCN(CCO)CC2)n1 [dasatinib]
Summary of the method: as §1

[2] = compound: Cc1ncc(-c2ccnc(Nc3ccc(S(C)(=O)=O)cc3)n2)n1C(C)C
Summary of the method: as §1

[3] = compound: Cn1cc(-c2ccc3c(c2)CCN3C(=O)Cc2cccc(C(F)(F)F)c2)c2c(N)ncnc21
Summary of the method: as §1

quisinostat = compound: Cn1cc(CNCC2CCN(c3ncc(C(=O)NO)cn3)CC2)c2ccccc21 [quisinostat]
Summary of the method: as §1

tipifarnib = compound: Cn1cncc1[C@@](N)(c1ccc(Cl)cc1)c1ccc2c(c1)c(-c1cccc(Cl)c1)cc(=O)n2C [tipifarnib]
Summary of the method: as §1

[4] = compound: NC(=O)Nc1cc(-c2cccc(F)c2)sc1C(=O)N[C@H]1CCCNC1
Summary of the method: as §1

[5] = compound: NC(=O)c1cnc(N[C@@H]2CCCC[C@@H]2N)nc1Nc1cccc(-n2nccn2)c1
Summary of the method: as §1

[6] = compound: NC1(c2ccc(-c3nc4ccn5c(=O)[nH]nc5c4cc3-c3ccccc3)cc2)CCC1
Summary of the method: as §1

[7] = compound: NCC(=O)Nc1ccc(-n2nc(C(F)(F)F)cc2-c2ccc3c(ccc4ccccc43)c2)cc1
Summary of the method: as §1

vorinostat = compound: O=C(CCCCCCC(=O)Nc1ccccc1)NO [vorinostat]
Summary of the method: as §1

silmitasertib = compound: O=C(O)c1ccc2c(c1)nc(Nc1cccc(Cl)c1)c1ccncc12 [silmitasertib]
Summary of the method: as §1

[8] = compound: O=C1NC(=O)C(c2cnc3ccccn23)=C1c1cn2c3c(cc(F)cc13)CN(C(=O)N1CCCCC1)CC2
Summary of the method: as §1

entospletinib = compound: c1cn2cc(-c3ccc4cn[nH]c4c3)nc(Nc3ccc(N4CCOCC4)cc3)c2n1 [entospletinib]
Summary of the method: as §1

Chain of UniProt Q9NVE7 (Q9NVE7 whole entry, looked up): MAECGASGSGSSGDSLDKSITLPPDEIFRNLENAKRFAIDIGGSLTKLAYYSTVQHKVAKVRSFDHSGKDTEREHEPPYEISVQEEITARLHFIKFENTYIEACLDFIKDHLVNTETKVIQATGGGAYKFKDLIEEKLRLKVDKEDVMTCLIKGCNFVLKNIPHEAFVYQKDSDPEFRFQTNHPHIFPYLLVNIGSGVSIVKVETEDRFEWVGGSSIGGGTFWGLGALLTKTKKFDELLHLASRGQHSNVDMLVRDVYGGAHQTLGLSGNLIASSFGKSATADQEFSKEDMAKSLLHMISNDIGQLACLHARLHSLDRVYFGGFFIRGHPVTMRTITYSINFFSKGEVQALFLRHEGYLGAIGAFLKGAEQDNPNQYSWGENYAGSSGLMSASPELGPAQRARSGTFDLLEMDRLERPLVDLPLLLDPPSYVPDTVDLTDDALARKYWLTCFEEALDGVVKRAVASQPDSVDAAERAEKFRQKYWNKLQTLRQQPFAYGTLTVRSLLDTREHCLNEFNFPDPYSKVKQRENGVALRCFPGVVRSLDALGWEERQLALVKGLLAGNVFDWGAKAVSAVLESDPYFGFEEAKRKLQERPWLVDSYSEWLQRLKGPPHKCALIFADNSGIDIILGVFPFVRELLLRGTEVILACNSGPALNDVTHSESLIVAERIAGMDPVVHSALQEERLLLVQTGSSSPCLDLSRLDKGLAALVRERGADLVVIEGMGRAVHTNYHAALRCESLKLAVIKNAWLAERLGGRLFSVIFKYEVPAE
Chain of UniProt P20585 (P20585 whole entry, looked up): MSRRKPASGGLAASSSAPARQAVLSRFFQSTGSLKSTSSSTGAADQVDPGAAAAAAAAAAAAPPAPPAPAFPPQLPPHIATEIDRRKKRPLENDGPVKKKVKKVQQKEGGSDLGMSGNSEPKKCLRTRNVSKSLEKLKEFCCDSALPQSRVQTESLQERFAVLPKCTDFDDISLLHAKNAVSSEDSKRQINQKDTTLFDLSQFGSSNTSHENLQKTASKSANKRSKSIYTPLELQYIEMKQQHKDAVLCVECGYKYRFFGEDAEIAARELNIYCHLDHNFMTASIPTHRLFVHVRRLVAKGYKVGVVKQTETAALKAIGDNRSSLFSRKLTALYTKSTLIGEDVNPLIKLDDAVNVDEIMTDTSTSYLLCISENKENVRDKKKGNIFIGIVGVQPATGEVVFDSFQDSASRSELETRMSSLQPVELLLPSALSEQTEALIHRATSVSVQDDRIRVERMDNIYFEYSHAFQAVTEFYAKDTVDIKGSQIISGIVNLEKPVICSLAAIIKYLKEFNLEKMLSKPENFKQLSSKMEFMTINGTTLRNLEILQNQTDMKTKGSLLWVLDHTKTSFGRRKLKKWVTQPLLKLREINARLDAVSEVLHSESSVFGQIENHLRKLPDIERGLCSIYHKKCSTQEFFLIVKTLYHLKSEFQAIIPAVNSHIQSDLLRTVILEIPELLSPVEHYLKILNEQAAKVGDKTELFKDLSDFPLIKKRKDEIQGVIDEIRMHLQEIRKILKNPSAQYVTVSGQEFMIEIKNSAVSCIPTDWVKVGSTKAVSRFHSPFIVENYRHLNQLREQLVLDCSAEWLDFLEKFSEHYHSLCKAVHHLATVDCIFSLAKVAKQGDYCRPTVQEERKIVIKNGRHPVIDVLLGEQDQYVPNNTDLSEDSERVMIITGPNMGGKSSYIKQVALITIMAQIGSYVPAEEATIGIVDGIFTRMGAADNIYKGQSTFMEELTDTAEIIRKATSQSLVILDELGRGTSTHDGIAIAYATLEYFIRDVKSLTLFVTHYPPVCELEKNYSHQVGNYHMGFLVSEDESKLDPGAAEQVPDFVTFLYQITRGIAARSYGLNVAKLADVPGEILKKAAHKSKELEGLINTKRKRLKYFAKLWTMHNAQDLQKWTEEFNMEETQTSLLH
Chain of UniProt P00156 (P00156 whole entry, looked up): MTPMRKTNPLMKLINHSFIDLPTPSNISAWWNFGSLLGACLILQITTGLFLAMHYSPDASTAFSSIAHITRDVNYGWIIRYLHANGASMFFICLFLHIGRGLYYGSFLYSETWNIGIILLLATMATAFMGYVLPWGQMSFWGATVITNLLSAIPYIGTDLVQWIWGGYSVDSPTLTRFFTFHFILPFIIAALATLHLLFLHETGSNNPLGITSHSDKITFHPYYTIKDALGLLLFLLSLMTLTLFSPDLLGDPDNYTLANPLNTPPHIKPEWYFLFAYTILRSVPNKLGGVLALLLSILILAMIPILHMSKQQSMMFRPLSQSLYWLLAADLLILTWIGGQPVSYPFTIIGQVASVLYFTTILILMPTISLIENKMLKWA
Chain of UniProt P08651 (P08651 whole entry, looked up): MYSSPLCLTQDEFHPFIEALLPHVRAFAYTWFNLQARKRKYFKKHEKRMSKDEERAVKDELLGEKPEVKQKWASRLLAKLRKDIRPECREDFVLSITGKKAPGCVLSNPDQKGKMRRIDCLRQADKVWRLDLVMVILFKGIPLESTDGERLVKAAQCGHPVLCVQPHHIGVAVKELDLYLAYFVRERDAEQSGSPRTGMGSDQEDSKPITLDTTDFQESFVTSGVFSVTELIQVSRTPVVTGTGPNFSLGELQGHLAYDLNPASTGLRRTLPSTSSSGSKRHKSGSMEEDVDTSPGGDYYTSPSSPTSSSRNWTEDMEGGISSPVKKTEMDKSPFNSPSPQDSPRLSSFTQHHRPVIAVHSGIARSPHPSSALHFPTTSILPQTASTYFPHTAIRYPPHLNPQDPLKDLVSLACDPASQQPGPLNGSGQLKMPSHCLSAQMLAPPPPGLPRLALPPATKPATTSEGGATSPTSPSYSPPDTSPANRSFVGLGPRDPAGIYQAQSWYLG
Chain of UniProt Q9Y5A7 (Q9Y5A7 whole entry, looked up): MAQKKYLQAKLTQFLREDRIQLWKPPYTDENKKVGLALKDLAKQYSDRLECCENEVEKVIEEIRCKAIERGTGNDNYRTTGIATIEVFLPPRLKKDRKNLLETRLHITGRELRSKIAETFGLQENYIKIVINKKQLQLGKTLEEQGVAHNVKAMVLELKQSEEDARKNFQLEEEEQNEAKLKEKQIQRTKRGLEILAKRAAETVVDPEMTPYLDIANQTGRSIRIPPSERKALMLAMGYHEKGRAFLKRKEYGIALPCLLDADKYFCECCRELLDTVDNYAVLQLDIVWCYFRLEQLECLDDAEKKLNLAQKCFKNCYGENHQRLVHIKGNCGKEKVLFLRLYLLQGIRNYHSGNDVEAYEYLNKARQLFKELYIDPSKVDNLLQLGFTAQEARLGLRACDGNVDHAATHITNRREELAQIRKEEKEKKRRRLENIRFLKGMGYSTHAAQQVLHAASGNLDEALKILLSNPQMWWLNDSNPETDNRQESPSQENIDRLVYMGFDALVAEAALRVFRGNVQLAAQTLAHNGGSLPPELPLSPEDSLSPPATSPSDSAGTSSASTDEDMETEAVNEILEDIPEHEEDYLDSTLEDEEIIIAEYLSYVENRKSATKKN
Chain of UniProt Q15233 (Q15233 whole entry, looked up): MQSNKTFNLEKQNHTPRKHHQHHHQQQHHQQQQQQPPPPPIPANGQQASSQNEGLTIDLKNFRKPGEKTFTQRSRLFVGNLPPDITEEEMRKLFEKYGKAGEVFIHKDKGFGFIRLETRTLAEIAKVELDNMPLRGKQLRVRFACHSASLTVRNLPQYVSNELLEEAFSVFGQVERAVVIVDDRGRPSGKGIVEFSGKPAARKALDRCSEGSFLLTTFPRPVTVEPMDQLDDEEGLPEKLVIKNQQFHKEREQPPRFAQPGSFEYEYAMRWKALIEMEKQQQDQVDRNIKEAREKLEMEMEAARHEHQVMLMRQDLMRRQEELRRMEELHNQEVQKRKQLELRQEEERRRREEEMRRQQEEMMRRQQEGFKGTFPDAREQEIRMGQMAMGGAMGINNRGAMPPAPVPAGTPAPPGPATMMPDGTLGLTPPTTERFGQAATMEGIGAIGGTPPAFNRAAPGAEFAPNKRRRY
Chain of UniProt Q9UFN0 (Q9UFN0 whole entry, looked up): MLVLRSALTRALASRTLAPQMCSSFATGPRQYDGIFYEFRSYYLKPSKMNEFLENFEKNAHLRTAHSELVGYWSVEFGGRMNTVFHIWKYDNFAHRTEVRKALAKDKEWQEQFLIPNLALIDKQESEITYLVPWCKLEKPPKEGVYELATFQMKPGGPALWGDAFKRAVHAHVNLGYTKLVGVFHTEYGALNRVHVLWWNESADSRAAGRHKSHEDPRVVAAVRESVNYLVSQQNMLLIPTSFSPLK
Chain of UniProt O00483 (O00483 whole entry, looked up): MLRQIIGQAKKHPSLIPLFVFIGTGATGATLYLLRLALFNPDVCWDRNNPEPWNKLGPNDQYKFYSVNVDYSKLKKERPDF

For MSH3 (UniProt P20585), the log2 fold change (nilotinib) was -0.007, the log2 fold change [1] was 0.034 and the log2 fold change (dasatinib) was -0.03. For the same target, the log2 fold change [2] was 0.028, the log2 fold change [3] was 0.014 and the log2 fold change (quisinostat) was -0.037. For the same target, the log2 fold change (tipifarnib) was -0.001, the log2 fold change [4] was -0.003 and the log2 fold change [5] was 0.011. For the same target, the log2 fold change [6] was -0.035, the log2 fold change [7] was 0.044 and the log2 fold change (vorinostat) was -0.316 (active). For the same target, the log2 fold change (silmitasertib) was 0.055, the log2 fold change [8] was -0.017 and the log2 fold change (entospletinib) was 0.025.

With NUB1 (UniProt Q9Y5A7) the log2 fold change (nilotinib) was -0.021, the log2 fold change [1] was 0.025 and the log2 fold change (dasatinib) was -0.03. The log2 fold change [2] was 0.028, the log2 fold change [3] was 0.014 and the log2 fold change (quisinostat) was 0.035. It also gave a log2 fold change (tipifarnib) of 0.003, a log2 fold change [4] of 0.018 and a log2 fold change [5] of 0.004. The log2 fold change [6] was -0.002, the log2 fold change [7] was -0.004 and the log2 fold change (vorinostat) was -0.333 (active). For the same target, the log2 fold change (silmitasertib) was -0.027, the log2 fold change [8] was 0.031 and the log2 fold change (entospletinib) was 0.001.

Work on PANK4 (UniProt Q9NVE7) yielded a log2 fold change (nilotinib) of 0.028, a log2 fold change [1] of -0.006 and a log2 fold change (dasatinib) of -0.086. For the same target, the log2 fold change [2] was -0.006, the log2 fold change [3] was 0.003 and the log2 fold change (quisinostat) was -0.054. The log2 fold change (tipifarnib) was 0.009, the log2 fold change [4] was 0.038 and the log2 fold change [5] was -0.003. The log2 fold change [6] was -0.045, the log2 fold change [7] was 0.012 and the log2 fold change (vorinostat) was -0.423 (active). For the same target, the log2 fold change (silmitasertib) was -0.03, the log2 fold change [8] was 0.055 and the log2 fold change (entospletinib) was 0.035.

NFIC (UniProt P08651) was tested, and the log2 fold change (nilotinib) was -0.058, the log2 fold change [1] was -0.162 and the log2 fold change (dasatinib) was 0.014. For the same target, the log2 fold change [2] was -0.114, the log2 fold change [3] was 0.022 and the log2 fold change (quisinostat) was -0.072. The log2 fold change (tipifarnib) was 0.014, the log2 fold change [4] was 0.029 and the log2 fold change [5] was 0.098. For the same target, the log2 fold change [6] was 0.016, the log2 fold change [7] was 0.063 and the log2 fold change (vorinostat) was -0.083. It also gave a log2 fold change (silmitasertib) of -0.026, a log2 fold change [8] of -0.032 and a log2 fold change (entospletinib) of -0.025.

NIPSNAP3A (UniProt Q9UFN0) showed a log2 fold change (nilotinib) of 0.001, a log2 fold change [1] of 0.016 and a log2 fold change (dasatinib) of 0.028. The log2 fold change [2] was 0.008, the log2 fold change [3] was -0.054 and the log2 fold change (quisinostat) was -0.053. The log2 fold change (tipifarnib) was 0.015, the log2 fold change [4] was 0.007 and the log2 fold change [5] was -0.052. It also gave a log2 fold change [6] of -0.025, a log2 fold change [7] of 0.03 and a log2 fold change (vorinostat) of 0.136. It also gave a log2 fold change (silmitasertib) of -0.061, a log2 fold change [8] of 0.017 and a log2 fold change (entospletinib) of -0.021.

NDUFA4 (UniProt O00483) showed a log2 fold change (nilotinib) of 0.062, a log2 fold change [1] of 0.058 and a log2 fold change (dasatinib) of 0.043. The log2 fold change [2] was 0.16, the log2 fold change [3] was -0.007 and the log2 fold change (quisinostat) was 0.104. The log2 fold change (tipifarnib) was 0.031, the log2 fold change [4] was -0.065 and the log2 fold change [5] was 0.08. The log2 fold change [6] was 0.019, the log2 fold change [7] was -0.041 and the log2 fold change (vorinostat) was -0.017. It also gave a log2 fold change (silmitasertib) of -0.004, a log2 fold change [8] of 0.01 and a log2 fold change (entospletinib) of -0.029.

In the case of MRPS12 (UniProt O15235), the log2 fold change (nilotinib) is reported as -0.026, the log2 fold change [1] is reported as 0.061 and the log2 fold change (dasatinib) is reported as -0.104. It also gave a log2 fold change [2] of -0.041, a log2 fold change [3] of -0.007 and a log2 fold change (quisinostat) of -0.051. The log2 fold change (tipifarnib) was -0.012, the log2 fold change [4] was 0.01 and the log2 fold change [5] was 0.018. For the same target, the log2 fold change [6] was 0.063, the log2 fold change [7] was -0.005 and the log2 fold change (vorinostat) was -0.35 (active). For the same target, the log2 fold change (silmitasertib) was -0.011, the log2 fold change [8] was -0.013 and the log2 fold change (entospletinib) was -0.046.

NONO (UniProt Q15233) was tested, and the log2 fold change (nilotinib) was -0.007, the log2 fold change [1] was -0.011 and the log2 fold change (dasatinib) was -0.047. It also gave a log2 fold change [2] of 0.007, a log2 fold change [3] of 0.012 and a log2 fold change (quisinostat) of -0.004. For the same target, the log2 fold change (tipifarnib) was -0.007, the log2 fold change [4] was 0.022 and the log2 fold change [5] was 0.008. The log2 fold change [6] was -0.013, the log2 fold change [7] was 0.013 and the log2 fold change (vorinostat) was -0.355 (active). It also gave a log2 fold change (silmitasertib) of 0.027, a log2 fold change [8] of -0.007 and a log2 fold change (entospletinib) of 0.

In the case of NUP210 (UniProt Q8TEM1), the log2 fold change (nilotinib) is reported as -0.019, the log2 fold change [1] is reported as -0.008 and the log2 fold change (dasatinib) is reported as -0.08. It also gave a log2 fold change [2] of 0.009, a log2 fold change [3] of 0.001 and a log2 fold change (quisinostat) of 0.084. It also gave a log2 fold change (tipifarnib) of -0.043, a log2 fold change [4] of -0.01 and a log2 fold change [5] of 0.059. For the same target, the log2 fold change [6] was -0.019, the log2 fold change [7] was -0.006 and the log2 fold change (vorinostat) was 0.276 (active). For the same target, the log2 fold change (silmitasertib) was 0.022, the log2 fold change [8] was -0.013 and the log2 fold change (entospletinib) was -0.038.

MT-CYB (UniProt P00156) gave a log2 fold change (nilotinib) of 0.063, a log2 fold change [1] of -0.081 and a log2 fold change (dasatinib) of 0.16. The log2 fold change [2] was 0.011, the log2 fold change [3] was 0 and the log2 fold change (quisinostat) was -0.131. The log2 fold change (tipifarnib) was -0.184, the log2 fold change [4] was -0.003 and the log2 fold change [5] was -0.037. It also gave a log2 fold change [6] of -0.06, a log2 fold change [7] of -0.064 and a log2 fold change (vorinostat) of 0.158. For the same target, the log2 fold change (silmitasertib) was 0.031, the log2 fold change [8] was 0.118 and the log2 fold change (entospletinib) was 0.174.
